# Experimental data: PubChem BioAssay
# “And” between values parts separate entries of the source, which are not always exact repeats. Equal entries are not always repeated. Records with an inconclusive call do not appear. For some of these results: Potency and affinity values are given separately. The source made the active and inactive calls. Unless noted, the rule behind the calls is not given here.
# What was measured:
# [1] = biological target: 6-phosphogluconate dehydrogenase, decarboxylating (Homo sapiens) (UniProt P52209); test: inhibition of human phosphogluconate dehydrogenase – biochemical, recombinant enzyme, NADPH absorbance, primary screen (AID 1159550;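 active = at least 20% inhibition of 6-phosphogluconate dehydrogenase activity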); settings: recombinant 6PGD, NADPH absorbance 341 nm; at 10 µM; stronger effect = higher value
# 6-phosphogluconate dehydrogenase, decarboxylating (Homo sapiens), sequence (P52209 whole entry, looked up): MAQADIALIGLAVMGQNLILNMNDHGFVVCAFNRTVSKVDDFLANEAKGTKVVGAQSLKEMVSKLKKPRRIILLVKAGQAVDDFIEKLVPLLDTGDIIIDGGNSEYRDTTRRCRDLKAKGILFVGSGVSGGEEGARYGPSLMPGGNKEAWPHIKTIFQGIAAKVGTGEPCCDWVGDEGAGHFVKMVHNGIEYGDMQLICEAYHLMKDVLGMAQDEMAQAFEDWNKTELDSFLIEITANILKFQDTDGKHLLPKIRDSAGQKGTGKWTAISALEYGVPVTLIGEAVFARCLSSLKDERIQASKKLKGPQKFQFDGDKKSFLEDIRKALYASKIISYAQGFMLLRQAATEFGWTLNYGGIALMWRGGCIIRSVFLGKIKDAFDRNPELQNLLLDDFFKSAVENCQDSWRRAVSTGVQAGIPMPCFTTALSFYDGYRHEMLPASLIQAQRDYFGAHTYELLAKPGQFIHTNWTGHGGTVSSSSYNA
# [2] = tested on: Aerobactin synthetase IucA (Klebsiella pneumoniae hvKP1); test: IucA enzyme inhibition, primary screen, biochemical, Spectrum library (AID 1346200); settings: malachite green pyrophosphate, A620, at 8 µM, stronger effect = lower value;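 note: 100% = wells without compound and 0% = wells lacking enzyme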
# [3] = blockers of polyQ-driven CASP3 activation – cell-based (AID 1583); settings: polyglutamine-induced caspase-3 activation, cell assay; stronger effect = higher value;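 tested at 10 µM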
# [4] = yeast 75Q aggregation reduction – 75Q-TubU reporter (AID 1593); settings: Yeast 75Q polyglutamine aggregation reporter
# [5] = restoration of touch response, mutant HTT neurons – whole organism, C. elegans mechanosensory neurons, N-terminal huntingtin (AID 1599); settings: C. elegans polyQ-huntingtin mechanosensory neurons, stronger effect = higher value
# [6] = blockers of cytochrome c efflux from mitochondria – biochemical, purified mitochondria (AID 1603); settings: stronger effect = lower value;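 note: mouse liver mitochondria challenged with calcium chloride; signal normalized to the plate average as 100%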
# [7] = polyglutamine aggregate formation blockers (AID 1604); settings: polyglutamine-induced protein aggregation inhibition assay; stronger effect = higher value; tested at 2.5 µM
# [8] = glutamate transport activators, MN-1 cells, MN-1 cell line (AID 1612); settings: MN-1 motor neuron cells, stronger effect = higher value;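 note: tested at 1 µM final; 0% = mean of DMSO vehicle wells on each plate; positive means more glutamate uptake than control and negative means less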
# [9] = GFP-Q80 aggregate reduction, neuronal-like cells, cell-based, NGF-treated PC12, GFPQ80 (AID 1614); settings: PC12 NGF-treated GFP-polyQ80 inclusion reduction;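 note: lower means fewer inclusions and 0 means no inclusions at all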
# [10] = 75Q-TubH aggregate inhibition, S. cerevisiae, yeast (AID 1616); settings: S. cerevisiae 75Q-TubH polyglutamine aggregation suppression; stronger effect = higher value
# [11] = EMT-state selective cytotoxicity in co-culture – imaging, PC-3E GFP, TEM4-18 mCherry, primary screen (AID 1345086;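 active = compounds killing one labelled cell type while sparing the other, by normalised counts and ratio limits, not self-fluorescent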;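 for all read-outs here: cells exposed to compound for 72 h before imaging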;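 for red/green cell ratio (normalised): normalised mesenchymal count divided by normalised epithelial count so high means epithelial killing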); settings: PC-3E GFP / TEM4-18 mCherry co-culture, imaging cell counts, at 1 µM; for red/green cell ratio (normalised): actives lie on both sides
# [12] = biological target: Mitogen-activated protein kinase 7 (Homo sapiens) (UniProt Q13164); test: Gal4-ERK5 driven luciferase induction – cell-based, HTS, primary screen (AID 1508626;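 active = luciferase signal above three times the same-plate solvent-only control wells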;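 note: luciferase driven by Gal4-ERK5 fusion binding five Gal4 sites before minimal TATA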); settings: HeLa Gal4-ERK5 transactivation, 18 h, at 5 µM, stronger effect = higher value
# Mitogen-activated protein kinase 7 (Homo sapiens), sequence (Q13164 whole entry, looked up, the tested form may be a part): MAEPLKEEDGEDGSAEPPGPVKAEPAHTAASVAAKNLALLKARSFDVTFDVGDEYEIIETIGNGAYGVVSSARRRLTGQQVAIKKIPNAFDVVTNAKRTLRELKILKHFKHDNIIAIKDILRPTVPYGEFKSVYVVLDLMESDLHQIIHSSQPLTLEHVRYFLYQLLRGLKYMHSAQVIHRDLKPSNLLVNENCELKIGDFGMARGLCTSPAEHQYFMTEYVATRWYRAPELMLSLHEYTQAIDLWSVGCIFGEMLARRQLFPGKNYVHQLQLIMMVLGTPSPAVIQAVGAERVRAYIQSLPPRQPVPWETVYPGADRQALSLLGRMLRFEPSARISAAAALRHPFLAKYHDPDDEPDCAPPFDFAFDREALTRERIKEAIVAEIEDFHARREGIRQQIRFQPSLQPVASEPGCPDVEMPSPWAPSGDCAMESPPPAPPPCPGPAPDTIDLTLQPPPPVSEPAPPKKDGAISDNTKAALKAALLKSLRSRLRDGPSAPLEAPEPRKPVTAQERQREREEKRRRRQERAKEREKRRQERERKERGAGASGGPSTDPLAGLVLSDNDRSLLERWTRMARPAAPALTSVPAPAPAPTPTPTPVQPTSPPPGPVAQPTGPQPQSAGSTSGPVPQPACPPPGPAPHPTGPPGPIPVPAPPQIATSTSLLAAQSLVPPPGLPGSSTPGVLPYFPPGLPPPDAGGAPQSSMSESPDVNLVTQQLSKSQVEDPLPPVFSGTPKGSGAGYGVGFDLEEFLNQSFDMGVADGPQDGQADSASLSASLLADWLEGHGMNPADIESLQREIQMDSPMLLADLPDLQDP
# [13] = viability loss with induced miR-34 in A549 – imaging, A549 dox-inducible miR-34, nuclei and caspase counts, primary screen (AID 1347080;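 active = compounds whose cell count with miR-34 switched on is under 0.7 times the count with it off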); settings: A549 miR-34 inducible, Hoechst nuclei count, 48 h
# [14] = MELAS cybrid and Rieske KO viability enhancers – cell-based, MELAS cybrids, Rieske KO mouse fibroblasts, CellTiter-Glo, primary screen (AID 1508586;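 active = mean z-score across replicates of 1.96 or higher in either the MELAS or the Rieske mutant cell line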;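 note: z relative to plate mean and SD of compound and empty wells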); settings: low glucose
# [15] = biological target: NAD(+) hydrolase SARM1 (Homo sapiens) (UniProt Q6SZW1); test: blocking NAD cleavage by SARM1 SAM-TIR – cell lysate, NAD-Glo luminescence (AID 1508614;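 active = compound whose remaining NAD level is above about 45 nM, limit read from the data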;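 note: higher remaining NAD means stronger inhibition of SARM1 NADase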); settings: SAM-TIR HEK293T lysate NADase, at 1 µM, stronger effect = higher value
# NAD(+) hydrolase SARM1 (Homo sapiens), sequence (Q6SZW1 whole entry, looked up): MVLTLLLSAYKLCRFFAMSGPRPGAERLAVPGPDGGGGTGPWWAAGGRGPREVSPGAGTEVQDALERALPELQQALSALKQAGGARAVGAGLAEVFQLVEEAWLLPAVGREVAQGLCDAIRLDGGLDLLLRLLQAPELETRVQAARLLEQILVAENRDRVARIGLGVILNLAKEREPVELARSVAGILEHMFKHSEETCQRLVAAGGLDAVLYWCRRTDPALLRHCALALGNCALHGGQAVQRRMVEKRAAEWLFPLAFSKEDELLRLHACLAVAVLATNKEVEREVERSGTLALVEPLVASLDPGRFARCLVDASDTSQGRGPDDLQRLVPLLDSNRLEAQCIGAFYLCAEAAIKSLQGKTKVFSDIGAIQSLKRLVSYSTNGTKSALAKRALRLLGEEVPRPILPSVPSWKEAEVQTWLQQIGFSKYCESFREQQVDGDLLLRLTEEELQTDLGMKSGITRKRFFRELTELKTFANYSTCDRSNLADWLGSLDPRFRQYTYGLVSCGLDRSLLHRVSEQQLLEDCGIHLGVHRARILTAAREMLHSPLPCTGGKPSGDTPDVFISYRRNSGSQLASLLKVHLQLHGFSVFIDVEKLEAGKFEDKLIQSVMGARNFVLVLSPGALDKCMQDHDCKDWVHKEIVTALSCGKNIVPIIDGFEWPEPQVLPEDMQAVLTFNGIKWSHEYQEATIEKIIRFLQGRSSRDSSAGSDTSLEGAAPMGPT
# [16] = P. berghei load reduction in hepatocytes – cell-based, HepG2, luciferase luminescence, HepG2 viability, primary screen (AID 624349; in the data active = parasite load remaining mostly below about 12%, no sharp cut-off; inactive = mostly above about 10%;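 note: 100% = mean of DMSO negative control wells on the same plate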); settings: P. berghei liver stage in HepG2, luciferase luminescence, concentration not given here; parasite load remaining: stronger effect = lower value; viability: measured here: HepG2 viability without parasites
# [17] = tested on: Aerobactin synthetase IucA (Klebsiella pneumoniae); test: inhibition of K. pneumoniae IucA enzyme – biochemical, Tocris library, absorbance (AID 1345561); settings: purified IucA enzyme assay, absorbance (OD) read-out; stronger effect = lower value; concentration not given here;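 note: 100% = enzyme without compound and 0% = no enzyme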
# [18] = viability loss in pontine glioma line – cell-based, SU-DIPG-XVII, MIPE5.0, CellTiter-Glo, qHTS, dose response (AID 1347060; cut-off not given, nearly all actives have AC50 up to about 26 µM); settings: CellTiter-Glo ATP luminescence
# [19] = viability loss in pontine glioma line – cell-based, JHH-DIPG-1, MIPE4.0, CellTiter-Glo, qHTS, dose response (AID 1347062; cut-off not given, nearly all actives have AC50 up to about 27 µM;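 note: cells exposed to compound for two days before readout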); settings: JHH-DIPG-1 viability, CellTiter-Glo ATP luminescence
# [20] = JHH-DIPG-1 glioma cell viability, MIPE5.0 library, CellTiter-Glo luminescence, qHTS (AID 1347067; cut-off not given, nearly all actives have AC50 up to about 26 µM;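 note: cells exposed to compound for 48 hours before readout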); settings: JHH-DIPG-1 glioma viability, CellTiter-Glo ATP luminescence
# [21] = growth inhibition of DIPG cells – cell-based, MIPE5.0 library, qHTS (AID 1347068; cut-off not given, nearly all actives have IC50 up to about 30 µM); settings: SU-DIPG-XXV viability
# [22] = galactose survival enhancers in mitochondrial complex I cybrids – cell-based, galactose medium, ATP luminescence, primary screen (AID 1645843;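 active = z-score of at least 1.8 in each of two replicates, scored against plate mean and spread of sample wells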;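 note: positive z means more ATP and so rescue of galactose-driven cybrid death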); settings: complex I mutant cybrid cells, 72 h, stronger effect = higher value
# [23] = chitosan synthesis blockers in C. neoformans – flow cytometry, Cibacron Brilliant Red staining (AID 1347148); settings: Cryptococcus neoformans chitosan, stronger effect = lower value; at 10 µM unless noted;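 note: compound exposure lasted three days at 37 degrees C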
# [24] = compounds altering circadian rhythm period length – cell-based, LOPAC library, luminescence reporter (AID 2774); settings: circadian reporter cells, at 7 µM, actives lie on both sides;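 note: values are relative to mean of DMSO wells on each plate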
# [25] = tested on: Hepatitis C virus NS3 helicase; test: blockers of NS3h binding to ssDNA – biochemical, fluorescence polarization, LOPAC1280 library, primary screen (AID 687035; in the data active = inhibition above about 37%); settings: Purified HCV NS3 helicase, Cy5-dT15 ssDNA binding fluorescence polarization; stronger effect = higher value; concentration not given here
# [26] = compounds altering Cy5-DNA-NS3h complex signal – biochemical, LOPAC1280, artefact control for HCV NS3 helicase inhibitor project (AID 687037); settings: Cy5-DNA-NS3h complex fluorescence interference counterscreen
# [27] = tested on: Aerobactin synthetase IucA (Klebsiella pneumoniae, hypervirulent); test: biochemical IucA inhibition screen of LOPAC library by absorbance (AID 1346212); settings: IucA enzyme assay, absorbance (OD) readout; stronger effect = lower value; concentration not given here;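 note: 100% = no compound wells and 0% = no enzyme wells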
# [28] = blockers of cellular phospholipid synthesis – cell-based, LOPAC library, screen 4, primary screen (AID 1347384); settings: animal cells, phospholipid biosynthesis inhibition screen; at 10 µM
# [29] = measured here: epithelial PC-3E GFP cell survival
# [30] = measured here: mesenchymal TEM4-18 mCherry cell survival
# [31] = measured here: relative caspase fold change +Dox/-Dox
# [32] = measured here: total cells with miR-34 induction, stronger effect = lower value
# [33] = measured here: total cells without miR-34 induction
# [34] = MELAS cybrid survival, CellTiter-Glo 48 h, stronger effect = higher value
# [35] = Rieske KO mouse fibroblast survival, CellTiter-Glo 72 h
structure (smiles),measurement,setting,value
CC1C[C@H]2CC(=O)[C@H]3CCCN4CCC[C@H]2[C@]34C1 (stereo partly specified),inhibition,[1],-1.6% (inactive)
same,activity remaining,[2],91.3% (inactive)
N#C/C(=C\c1ccc(O)cc1)C(=O)O,inhibition,[3],-8.72%
same,score,[4],1.56
same,rescue above control,[5],-7.23
same,cytochrome c release ratio,[6],0.76
same,inhibition of aggregation,[7],-4.76%
same,glutamate uptake change,[8],12%
same,inclusion score,[9],2
same,aggregation suppression score,[10],1.17
same,inhibition,[1],0.31% (inactive)
same,red/green cell ratio (normalised),[11],0.79 (inactive)
same,normalised cell number,[11]; [29],1.25
same,normalised cell number,[11]; [30],0.99
same,luciferase signal,[12],144 AU (inactive)
CC(=O)OC1CN2CCC1CC2 (stereo unspecified),inhibition,[3],0.37%
same,score,[4],1.53
same,rescue above control,[5],-10.7
same,cytochrome c release ratio,[6],0.82
same,inhibition of aggregation,[7],22.1%
same,glutamate uptake change,[8],24.5%
same,inclusion score,[9],2
same,aggregation suppression score,[10],1.12
same,inhibition,[1],8.99% (inactive)
same,red/green cell ratio (normalised),[11],0.81 (inactive)
same,normalised cell number,[11]; [29],1.08
same,normalised cell number,[11]; [30],0.87
same,fold change,[13]; stronger effect = lower value,0.909 (inactive)
same,fold change,[13]; [31],0.869
same,cell count,[13]; [32],8550
same,cell count,[13]; [33],9400
same,z-score,[14]; [34],-3.18 (inactive)
same,z-score,[14]; [35],-1.86
same,remaining NAD,[15],10 nM (inactive)
COc1cc2c(c(OC)c1OC)-c1ccc(O)c(=O)cc1[C@@H](NC(C)=O)CC2,inhibition,[1],7.64% (inactive)
same,activity remaining,[2],120% (inactive)
O=c1cccc2n1CC1CNC[C@H]2C1,parasite load remaining,[16],134% (inactive)
same,viability,[16],104%
same,inhibition,[1],-36.3% (inactive)
same,remaining activity,[17],96.4% (inactive)
same,outcome,[18],inactive
same,AC50,[19],2640 nM (active)
same,outcome,[20],inactive
same,outcome,[21],inactive
same,fold change,"[13]; stronger effect = lower value, cell number ratio, induced over uninduced",0.809 (inactive) and 0.946 (inactive)
same,fold change,[13]; [31],1.71 and 1.27
same,cell count,[13]; [32],8130 and 8990
same,cell count,[13]; [33],10000 and 9510
same,remaining NAD,[15],10 nM (inactive)
same,luciferase signal,[12],60 AU (inactive)
same,z-score,[22],1.16 (inactive)
CNC(=O)N(C)c1nnc(C(C)(C)C)s1,inhibition,[1],-12.3% (inactive)
same,activity remaining,[2],98% (inactive)
COc1cccc2c1cc([N+](=O)[O-])c1c(C(=O)O)cc3c(c12)OCO3,inhibition,[1],-5.9% (inactive)
same,activity remaining,[2],103% (inactive)
same,fold change,[13]; stronger effect = lower value,1.04 (inactive)
same,fold change,[13]; [31],1.14
same,cell count,[13]; [32],4170
same,cell count,[13]; [33],4020
same,fold fluorescence,[23],4.86 [at 146.5 µM] (inactive)
same,luciferase signal,[12],36 AU (inactive)
C[C@]12CCC3C(CC[C@]4(O)C[C@@H](O)CC[C@]34C=O)[C@@]1(O)CCC2C1=CC(=O)OC1 (stereo partly specified),score,[4],1.09
same,rescue above control,[5],6.59
same,cytochrome c release ratio,[6],1.29
same,inhibition of aggregation,[7],62.8%
same,glutamate uptake change,[8],13.8%
same,inclusion score,[9],0
same,aggregation suppression score,[10],1.29
same,inhibition,[1],14.9% (inactive)
same,red/green cell ratio (normalised),[11],0.2 (inactive)
same,normalised cell number,[11]; [29],0.18
same,normalised cell number,[11]; [30],0.04
same,activity remaining,[2],79.3% (inactive)
COC(=O)/C(C)=C\CC12OC(C)(C)C3CC(C=C4C(=O)c5c(OC)c6c(c(CC=C(C)C)c5OC431)OC(C)(CCC=C(C)C)C=C6)C2=O (stereo unspecified),inhibition,[1],-0.84% (inactive)
same,activity remaining,[2],98.7% (inactive)
COc1c(CC=C(C)C)c2c(c3oc(=O)c(-c4ccc(O)cc4)c(O)c13)C=CC(C)(C)O2,inhibition,[1],-2.87% (inactive)
same,activity remaining,[2],114% (inactive)
C=CCc1cc(OC)c2c(c1OC)OCO2,inhibition,[1],-12.9% (inactive)
same,red/green cell ratio (normalised),[11],1.18 (inactive)
same,normalised cell number,[11]; [29],0.73
same,normalised cell number,[11]; [30],0.87
same,luciferase signal,[12],32 AU (inactive)
O=C1CCCN1CC#CCN1CCCC1,inhibition,[3],17.7%
same,score,[4],1.21
same,rescue above control,[5],3.59
same,cytochrome c release ratio,[6],0.97
same,inhibition of aggregation,[7],79.6%
same,glutamate uptake change,[8],5.01%
same,inclusion score,[9],1
same,aggregation suppression score,[10],1.3
same,period change,[24],0.015 h (inactive)
same,parasite load remaining,[16],75.3% (inactive) and 41.2% (inactive)
same,viability,[16],88.4% and 99%
same,inhibition,[25],-4% (inactive)
same,fluorescence ratio (interference),[26],0.9 (inactive)
same,inhibition,[1],-3.4% (inactive)
same,remaining activity,[17],92.7% (inactive)
same,activity remaining,[2],119% (inactive)
same,remaining activity,[27],119% (inactive)
same,fold change,[13]; stronger effect = lower value,1.1 (inactive) and 0.966 (inactive) and 0.92 (inactive)
same,fold change,[13]; [31],0.937 and 0.652 and 1.46
same,cell count,[13]; [32],11000 and 8640 and 10100
same,cell count,[13]; [33],10100 and 8940 and 11000
same,outcome,[28],inactive
same,z-score,[14]; [34],-0.379 (inactive)
same,z-score,[14]; [35],-0.277
same,luciferase signal,[12],44 AU (inactive)
same,z-score,[22],0.355 (inactive) and 1.75 (inactive) and 0.67 (inactive)
COC(=O)COc1ccc(Cl)cc1Cl,inhibition,[1],-25.1% (inactive)
same,activity remaining,[2],109% (inactive)
CNC(=O)Oc1ccccc1OC(C)C,inhibition,[1],-1.91% (inactive)
same,red/green cell ratio (normalised),[11],1 (inactive)
same,normalised cell number,[11]; [29],1.06
same,normalised cell number,[11]; [30],1.05
same,fold change,[13]; stronger effect = lower value,0.96 (inactive)
same,fold change,[13]; [31],0.908
same,cell count,[13]; [32],8560
same,cell count,[13]; [33],8930
same,remaining NAD,[15],10 nM (inactive)
same,luciferase signal,[12],88 AU (inactive)
c1ccc(N=Nc2ccccc2)cc1,inhibition,[3],-11.7%
same,score,[4],0.28
same,rescue above control,[5],6.73
same,cytochrome c release ratio,[6],0.73
same,inhibition of aggregation,[7],88.8%
same,glutamate uptake change,[8],-16%
same,aggregation suppression score,[10],0.313
same,parasite load remaining,[16],103% (inactive)
same,viability,[16],66.9%
same,inhibition,[1],14.4% (inactive)
same,red/green cell ratio (normalised),[11],0.85 (inactive)
same,normalised cell number,[11]; [29],1.3
same,normalised cell number,[11]; [30],1.1
same,activity remaining,[2],103% (inactive)
same,luciferase signal,[12],40 AU (inactive)
COc1cc2c(cc1OC)[C@@H]1C(=O)c3ccc(O)c(CC=C(C)C)c3O[C@@H]1CO2,inhibition,[1],-10.7% (inactive)
same,activity remaining,[2],103% (inactive)
N#C/C(=C\c1cccc(O)c1)C(=O)O,inhibition,[3],16.4%
same,score,[4],1.48
same,rescue above control,[5],-1.13
same,cytochrome c release ratio,[6],2.28
same,inhibition of aggregation,[7],58.6%
same,glutamate uptake change,[8],-1.74%
same,inclusion score,[9],2
same,aggregation suppression score,[10],1.54
same,inhibition,[1],11.3% (inactive)
same,red/green cell ratio (normalised),[11],0.88 (inactive)
same,normalised cell number,[11]; [29],1.09
same,normalised cell number,[11]; [30],0.96
same,activity remaining,[2],104% (inactive)
same,luciferase signal,[12],128 AU (inactive)
